Compounds with a hit are over-represented: about 12% of the library has one in this group of screens.
Lmaj promast – Leishmania major promastigote growth inhibition, primary screen; actives 9% (n = 200,000); inhibition, % at 10 µM; Leishmania major promastigotes, resazurin fluorescence viability; in the data active means inhibition above about 50%;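 further: promastigotes grown with compound for 44 hours at 28 °C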
Arbovirus inh – antivirals against arbovirus infection, primary screen, cell-based, full library, 10K replicate subset; arbovirus infection cell-based antiviral screen; inhibition, % at 10 µM; actives 0.37% (n = 200,000); AID 1251, 2008; in the data active means inhibition above about 30%
CHOP inh – inhibitors of CHOP promoter induction, primary screen, cell-based, unfolded protein response, luciferase reporter; actives 3.8% (n = 220,000); CHO-K1 CHOP-promoter luciferase, tunicamycin-induced, 15-18 h; inhibition, % at 10 µM;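 active means compounds that reduced the stress-induced luciferase reporter signal by more than about 70% of percent inhibition, limit read from the data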;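 further: 0% = tunicamycin plus vehicle and 100% = wells without tunicamycin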
WT yeast gro inh – growth inhibition of WT strain, primary screen, mitochondrial fusion inhibitor project, WT and mutant strains, chemical genetic; mitochondrial fusion phenotypic screen; inhibition, % at 10 µM; actives 2.1% (n = 190,000); in the data active means inhibition above about 58%; tested in S. cerevisiae
The depositor's hits bear a star; . = not tested or not shown.

SMILES | Lmaj promast | Arbovirus inh | CHOP inh | WT yeast gro inh
COc1ccc(-c2nsc3c(N4CCCC4)ncnc23)cc1 | -2 | 4 | 90* | 1
Cc1cccc(NS(=O)(=O)c2cc(C(=O)N3CCOCC3)ccc2Cl)c1 | -8 | 1 | -7 | 8
Cc1ccc(OCCN2CCN(c3ncnc4sc(C)c(C)c34)CC2)cc1 | 5 | 4 | 72* | 49
C/C=C(\C)C(=O)NNC(=O)c1sc(-c2ccccc2)nc1C | . | . | 9 | .
CCN(CC)c1nc(Oc2ccc(C(=O)OC)cc2)nc(N2CCOCC2)n1 | 21 | -5 | 85* | -2
CCCCCCc1cc2cc(-c3nnc(-c4ccccc4O)o3)c(=O)oc2cc1O | 2 | 22 | -11 | 0
O=[N+]([O-])c1ccccc1Oc1ncccc1[N+](=O)[O-] | -3 | 20 | -18 | -19
O=Cc1ccc(OCc2ccccn2)cc1 | -3 | 34* | -7 | 0
Cc1ccc(C(O)(C(=O)NNS(=O)(=O)c2ccc(C)cc2)c2ccc(C)cc2)cc1 | 29 | 11 | 6 | 5
CCc1c(C)nc2cc(-c3ccc(OC)c(OC)c3)nn2c1NCC1CC1 | 101* | -26 | 60 | 27
CCOC(=O)c1c(CN2CCN(Cc3ccccc3)CC2)n(C)c2cc(Br)c(OC)cc12 | 40 | -4 | 42 | 95*
O=C(COC(=O)c1ccc(CO)cc1)NCc1cccs1 | -8 | -2 | 19 | -12
COC(=O)Nc1ccc(S(=O)(=O)Nc2ccc(C)cc2)cc1 | -19 | 5 | 14 | 22
Cc1ccc(-c2ncccc2OC(=O)C23CC4CC(CC(C4)C2)C3)cc1 | 1 | 10 | 64 | 73*
Cc1ccc2oc(C(F)(F)C(F)F)cc(=O)c2c1 | . | . | 6 | .
FC(F)Oc1ccc(/C=N/NC(=S)Nc2cc(C(F)(F)F)ccc2Cl)cc1 | -8 | 0 | 76* | 5
CC1(c2nnc(-c3ccc(F)cc3)o2)CC(c2ccc([N+](=O)[O-])cc2)=NO1 (centres undefined) | . | . | 7 | .
COc1cccc(N2CCN(C3CCCC(C)C3)CC2)c1 (centres undefined) | 69* | -5 | 7 | -22
COc1cc2c(cc1NC(=S)Nc1cccc3ccccc13)oc1ccccc12 | 8 | -11 | 41 | 69*
CCN1CCN(c2cc(C)c3cc(NC(=O)c4ccc(Br)o4)ccc3n2)CC1 | 100* | -27 | 3 | -2
CCOC(=O)C1=C(CSCC(=O)OC)NC(=O)NC1c1cc(C)ccc1C (centres undefined) | 2 | 2 | 16 | -12
FC(F)(F)c1ccccc1NC(=S)NN1CCOCC1 | -3 | 3 | 45 | 8
C=CC[n+]1c(-c2ccc(OCC)cc2)csc1NNC(=O)Nc1ccccc1 | -2 | 2 | 73* | 38
CC(C(c1cccs1)c1c(N)n(C)c(=O)n(C)c1=O)[N+](=O)[O-] (centres undefined) | . | . | 12 | .
Cc1ccc(C(C(=O)NC2CCCCC2)N(Cc2cccnc2)C(=O)C2COc3ccccc3O2)o1 (centres undefined) | 64* | 4 | -1 | -11
SMILES | Lmaj promast | Arbovirus inh | CHOP inh | WT yeast gro inh
Cc1ccc2nc(N(CCCN(C)C)C(=O)c3ccco3)sc2c1 | 21 | -2 | 59 | 1
Nc1c(C(=O)c2ccco2)oc2ccccc12 | 7 | -2 | -10 | 22
COC(=O)c1ccc(S(=O)(=O)c2ccccc2)c(N)c1 | -5 | 3 | 11 | -4
COc1ccc(/C=C/C(=O)Nc2ccccc2C(=O)O)cc1OC | -6 | 58* | 34 | -9
Cc1ccc(Cl)cc1N1CCN(CC(=O)NC2CCCc3ccccc32)CC1 (centres undefined) | 4 | -19 | 27 | 74*
FC(F)(F)c1ccc(/C=N/N2CCN(Cc3ccccc3)CC2)cc1 | 54* | -1 | 68 | 36
CCc1ccc(Nc2nnc(SCC(=O)Nc3cccnc3Cl)s2)cc1 | 90* | 13 | 36 | 13
COC(=O)c1ccc2c(c1)N(C)S(=O)(=O)c1cnc(SCC(=O)C(C)(C)C)nc1-2 | . | . | -29 | .
NC(=O)c1cccn1-c1ncc(C(F)(F)F)cc1Cl | 0 | -1 | 7 | 2
COc1ccc(CNC(=O)c2ccc(Br)o2)cc1 | 1 | 3 | 40 | 18
O=C(COC(=O)C1CCN(/C=C/C(=O)C(F)(F)F)CC1)Nc1cccc(F)c1 | -4 | 7 | -19 | 20
Cc1oc(-c2cccc(Br)c2)[n+]([O-])c1C | -4 | 4 | -9 | -6
COc1ccc(Cn2c(C)ccc2C)cc1 | -8 | 4 | 21 | 17
Cc1ccc(NC(=S)NNC(=O)c2ccc(N3CCOCC3)c([N+](=O)[O-])c2)cc1C | 3 | -4 | 9 | -19
Cc1cc(=O)oc(C)c1C(=O)N[C@@H]1CCCCNC1=O | -3 | 2 | 1 | -9
O=C(CN1CCCCCC1)Nc1ccc(S(=O)(=O)N2CCOCC2)cc1 | 55* | 3 | -1 | -3
O=c1c(Cl)c2oc3ccccc3nc-2c2ccccc12 | 81* | -6 | 9 | 44
O=C(NCc1ccco1)C1CCCCC1 | -6 | -7 | 24 | -3
COc1cc(NC(=O)c2ccc3c(c2)OCCO3)ccc1NC(=O)c1cccs1 | -7 | -25 | 11 | 1
CC1CN(CC(O)COc2ccccc2C(C)(C)C)CC(C)O1 (centres undefined) | 92* | 4 | 38 | 6
COc1ccc(S(=O)(=O)N2CCC[C@H]2C(=O)NC2=NCCS2)cc1 | -3 | 6 | 10 | 66*
COc1ccc(/C=C/C(=O)NC2=NCCS2)cc1OC | 5 | 7 | -22 | -8
Cc1cc2occ(CC(=O)Nc3nnc(C4CC4)s3)c2cc1C | -4 | 2 | 90* | 1
CC(C)C(=O)Nc1sc2c(c1-c1nc3ccccc3[nH]1)CCCC2 | 61* | -11 | 66 | 21
COc1cccc(NC(=O)C2(S(=O)(=O)c3ccc(Cl)cc3)CC2)c1 | . | . | -6 | .
SMILES | Lmaj promast | Arbovirus inh | CHOP inh | WT yeast gro inh
CC1=C(C(=O)c2ccccc2)C(c2cn(-c3ccccc3)nc2-c2ccc(Cl)cc2)NC(=S)N1 (centres undefined) | 100* | -4 | 65 | 11
CC1(C)C2CCC(C2)C1(C)NC(=O)CN1CCN(Cc2ccccc2)CC1 (centres undefined) | 81* | -1 | 41 | -12
CC1CCN(S(=O)(=O)c2cccc(C(=O)NCc3ccco3)c2)CC1 | 6 | 4 | -3 | -2
COc1ccc(C2Oc3ccccc3C3=C2C(c2cccs2)n2ncnc2N3)cc1 (centres undefined) | 69* | -12 | 9 | 20
COc1cc(CNCCc2ccccc2)ccc1OCC(=O)NC(C)(C)C | 99* | -11 | -22 | 12
CCCCCCC(C)OC(=O)c1ccccc1C(=O)O (centres undefined) | . | . | -4 | .
N#Cc1ccccc1Sc1ccccc1C(=O)Nc1ccc2ccccc2c1 | 13 | 13 | 11 | 10
O=C(c1ccccc1)[C@@H]1[C@@H](C(=O)c2ccc(F)cc2)[C@@]2(C(=O)Nc3ccccc32)[C@H]2c3ccccc3C=CN12 | 74* | 17 | 5 | 16
CCN(CC)S(=O)(=O)c1ccc(N=NC2=C(O)CC(C)(C)CC2=O)cc1 | 80* | -5 | 0 | 16
